Measured values reported in PubChem BioAssay (EPA / NIEHS).
Results filed as inconclusive are left out. The source made the active and inactive calls. How the source made its calls, unless noted: active means hit-call score of the fitted dose curve at least 0.9, where 1 is the maximum; inactive means score below 0.9.

Assays:
[1] = ATG_NFI_CIS: Attagene CIS-FACTORIAL HepG2 Assay for human Nuclear Factor I (NFI) (AID 2282989); settings: HepG2 cis-regulatory reporter, NFI response element transcription; actives raise or lower the signal
Method in brief: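 HepG2 cells transiently transfected with cis-element-driven multiplexed reporter transcription units, dosed for 24 h. Reporter mRNA quantified by RT-PCR, fluorescent labelling, HpaI digestion and capillary electrophoresis; bidirectional fit versus DMSO baseline.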

[2] = target: Myc proto-oncogene protein (Homo sapiens) (UniProt P01106); assay: ATG_Myc_CIS: Attagene CIS-FACTORIAL HepG2 Assay for human Myelocytomatosis (Myc) Proto-Oncogene Transcription Factor (AID 2282990); settings: HepG2, Attagene cis-reporter transcription factor activity; actives raise or lower the signal
Sequence of Myc proto-oncogene protein (Homo sapiens) (P01106 whole entry, looked up): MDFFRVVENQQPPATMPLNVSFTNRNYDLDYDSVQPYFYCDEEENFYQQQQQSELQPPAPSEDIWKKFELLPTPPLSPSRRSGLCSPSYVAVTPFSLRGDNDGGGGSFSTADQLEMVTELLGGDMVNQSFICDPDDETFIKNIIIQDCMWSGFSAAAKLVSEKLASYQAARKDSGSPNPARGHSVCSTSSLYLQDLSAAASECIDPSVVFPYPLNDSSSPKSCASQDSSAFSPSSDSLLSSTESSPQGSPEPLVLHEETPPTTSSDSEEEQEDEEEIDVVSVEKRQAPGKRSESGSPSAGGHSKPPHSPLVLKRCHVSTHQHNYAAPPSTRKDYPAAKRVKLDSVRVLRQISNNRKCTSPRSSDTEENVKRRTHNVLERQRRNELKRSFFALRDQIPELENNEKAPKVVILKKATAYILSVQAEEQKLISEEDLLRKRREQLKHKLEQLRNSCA
Method in brief: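 Transiently transfected HepG2 cells bearing cis-promoter reporter units for endogenous transcription factors; 24 h exposure. Reporter mRNA measured by RT-PCR, 6-FAM primer extension, HpaI cut and capillary electrophoresis; bidirectional fit relative to DMSO.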

[3] = ATG_NF_kB_CIS: Attagene CIS-FACTORIAL HepG2 Assay for human Nuclear Factor Kappa B (NF-kB) (AID 2282991); settings: HepG2 Attagene cis-factorial NF-kB reporter mRNA; actives raise or lower the signal
Method in brief: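 Endogenous transcription factor activity in HepG2 was captured via cis-regulated reporter constructs; after 24 h dosing, reporter mRNA was reverse-transcribed, amplified, fluorescently labelled and sized by capillary electrophoresis, with activity fitted bidirectionally relative to DMSO.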

[4] = ATG_NRF2_ARE_CIS: Attagene CIS-FACTORIAL HepG2 Assay for human Nuclear Factor Erythroid 2 Related Factor 2 (NFR2) response to Antioxidant Response Elements (ARE) (AID 2282992); settings: HepG2 Attagene ARE/NRF2 reporter, transcription factor activity; actives raise or lower the signal;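 on AC50: reporter mRNA level measured by RT-PCR and capillary electrophoresis fluorescence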
Method in brief: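 Multiplexed reporter mRNA profiling in HepG2 after a 24 h chemical exposure. Curves fitted in both directions relative to DMSO negative control.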

[5] = ATG_Oct_MLP_CIS: Attagene CIS-FACTORIAL HepG2 Assay for human Octamer-Binding Transcription Factor (Oct) (AID 2282993); settings: HepG2 Attagene cis-factorial Oct reporter, mRNA; actives raise or lower the signal
Method in brief: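 HepG2 cells transiently transfected with cis-promoter-driven multiplexed reporter transcription units, dosed for 24 h. Reporter mRNA quantified by RT-PCR, fluorescent labelling, HpaI digestion and capillary electrophoresis; bidirectional fits versus DMSO baseline.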

[6] = target: Cellular tumor antigen p53 (Homo sapiens) (UniProt P04637); assay: ATG_p53_CIS: Attagene CIS-FACTORIAL HepG2 Assay for human p53 Transcription Factor (AID 2282994); settings: HepG2 p53 cis-element reporter, Attagene mRNA; actives raise or lower the signal
Sequence of Cellular tumor antigen p53 (Homo sapiens) (P04637 whole entry, looked up): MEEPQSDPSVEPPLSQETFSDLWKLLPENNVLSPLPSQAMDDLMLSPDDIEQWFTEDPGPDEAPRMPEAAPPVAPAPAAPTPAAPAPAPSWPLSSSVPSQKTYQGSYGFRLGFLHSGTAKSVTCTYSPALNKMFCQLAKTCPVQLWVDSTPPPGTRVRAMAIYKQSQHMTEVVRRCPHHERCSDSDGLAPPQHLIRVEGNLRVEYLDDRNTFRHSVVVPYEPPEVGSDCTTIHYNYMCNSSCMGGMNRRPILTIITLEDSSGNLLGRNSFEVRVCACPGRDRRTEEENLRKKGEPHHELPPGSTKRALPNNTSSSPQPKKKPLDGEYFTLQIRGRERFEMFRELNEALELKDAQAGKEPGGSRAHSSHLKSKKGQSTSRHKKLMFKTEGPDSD
Method in brief: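 Multiplexed reporter mRNA assay in human HepG2 liver cells; cis-regulated units report endogenous factor activity. Values come from bidirectional curve fitting against DMSO negative control after 24 h treatment.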

[7] = target: human Retinoic Acid Receptor beta (RARb), RARB (gene 5915) (UniProt P10826); assay: ATG_RARb_TRANS: Attagene TRANS-FACTORIAL HepG2 Assay for human Retinoic Acid Receptor beta (AID 2283004; active means hit-call score of the fitted dose curve at least 0.9, where 1 is the maximum)
Sequence of human Retinoic Acid Receptor beta (RARb), RARB (gene 5915) (P10826 whole entry, looked up, the tested form may be a part): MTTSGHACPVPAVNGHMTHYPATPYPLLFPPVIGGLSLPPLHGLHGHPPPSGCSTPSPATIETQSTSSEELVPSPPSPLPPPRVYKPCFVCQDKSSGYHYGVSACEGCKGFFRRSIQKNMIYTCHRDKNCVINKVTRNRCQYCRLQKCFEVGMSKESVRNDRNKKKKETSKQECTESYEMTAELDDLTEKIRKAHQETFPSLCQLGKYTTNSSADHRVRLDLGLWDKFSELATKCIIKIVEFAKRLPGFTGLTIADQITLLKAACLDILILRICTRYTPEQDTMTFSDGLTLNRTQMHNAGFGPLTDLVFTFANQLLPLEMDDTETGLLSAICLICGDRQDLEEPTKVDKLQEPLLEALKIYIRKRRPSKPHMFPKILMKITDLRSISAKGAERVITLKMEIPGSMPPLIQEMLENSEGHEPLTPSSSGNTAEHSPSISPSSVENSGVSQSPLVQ
Method in brief: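 Fluorescent capillary-electrophoresis detection of GAL4-UAS reporter mRNA defines the endpoint, with induction over DMSO-treated wells scored as activity. Transiently transfected human hepatoma HepG2 cells expressing exogenous NR–Gal4 proteins are exposed to test chemicals for 24 h.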

[8] = target: Retinoic acid receptor alpha (Homo sapiens) (UniProt P10276); assay: ATG_RARa_TRANS: Attagene TRANS-FACTORIAL HepG2 Assay for human Retinoic Acid Receptor alpha (RARa) (AID 2283005; active means hit-call score of the fitted dose curve at least 0.9, where 1 is the maximum)
Sequence of Retinoic acid receptor alpha (Homo sapiens) (P10276 whole entry, looked up, the tested form may be a part): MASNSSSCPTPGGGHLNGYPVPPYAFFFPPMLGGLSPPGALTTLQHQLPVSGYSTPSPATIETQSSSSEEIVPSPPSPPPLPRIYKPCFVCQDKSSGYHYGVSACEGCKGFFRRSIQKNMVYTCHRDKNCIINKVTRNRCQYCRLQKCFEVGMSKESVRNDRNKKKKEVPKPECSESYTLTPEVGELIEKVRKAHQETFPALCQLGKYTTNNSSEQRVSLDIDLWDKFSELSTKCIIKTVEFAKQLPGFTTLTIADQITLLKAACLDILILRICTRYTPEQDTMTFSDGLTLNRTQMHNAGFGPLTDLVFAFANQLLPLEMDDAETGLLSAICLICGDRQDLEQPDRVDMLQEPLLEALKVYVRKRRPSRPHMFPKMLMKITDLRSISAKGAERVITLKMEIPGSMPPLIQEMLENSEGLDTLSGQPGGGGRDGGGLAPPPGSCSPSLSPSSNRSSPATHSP
Method in brief: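 HepG2 transiently transfected with multiplex GAL4-UAS reporter units including a human RARa–GAL4 chimera; 24 h compound exposure. Reporter mRNA quantified by RT-PCR, 6-FAM labeling and capillary electrophoresis; gain of signal versus DMSO.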

[9] = target: Nuclear receptor subfamily 1 group I member 2 (Homo sapiens) (UniProt O75469); assay: ATG_PXR_TRANS: Attagene TRANS-FACTORIAL HepG2 Assay for human Pregnane X Receptor (PXR) (AID 2283008; active means hit-call score of the fitted dose curve at least 0.9, where 1 is the maximum)
Sequence of Nuclear receptor subfamily 1 group I member 2 (Homo sapiens) (O75469 whole entry, looked up, the tested form may be a part): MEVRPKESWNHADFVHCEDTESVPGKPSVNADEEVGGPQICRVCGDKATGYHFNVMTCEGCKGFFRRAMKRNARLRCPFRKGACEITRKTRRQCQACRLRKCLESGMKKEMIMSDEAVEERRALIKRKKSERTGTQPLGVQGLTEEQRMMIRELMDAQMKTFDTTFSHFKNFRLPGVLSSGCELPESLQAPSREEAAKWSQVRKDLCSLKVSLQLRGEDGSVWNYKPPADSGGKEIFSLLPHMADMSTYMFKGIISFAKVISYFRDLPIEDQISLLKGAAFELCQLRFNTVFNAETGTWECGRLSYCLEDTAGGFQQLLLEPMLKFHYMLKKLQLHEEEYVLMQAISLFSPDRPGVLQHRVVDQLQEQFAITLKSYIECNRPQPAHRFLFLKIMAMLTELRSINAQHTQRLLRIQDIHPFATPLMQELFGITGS
Method in brief: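 Measures mRNA induction of a GAL4-UAS-driven reporter in human HepG2 cells transiently expressing PXR fused to Gal4, following 24 h treatment. DMSO served as negative control and baseline.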

[10] = target: human Retinoic Acid Receptor gamma (RARg), RARG (gene 5916) (UniProt P13631); assay: ATG_RARg_TRANS: Attagene TRANS-FACTORIAL HepG2 Assay for human Retinoic Acid Receptor gamma (RARg) (AID 2283009; active means hit-call score of the fitted dose curve at least 0.9, where 1 is the maximum)
Sequence of human Retinoic Acid Receptor gamma (RARg), RARG (gene 5916) (P13631 whole entry, looked up, the tested form may be a part): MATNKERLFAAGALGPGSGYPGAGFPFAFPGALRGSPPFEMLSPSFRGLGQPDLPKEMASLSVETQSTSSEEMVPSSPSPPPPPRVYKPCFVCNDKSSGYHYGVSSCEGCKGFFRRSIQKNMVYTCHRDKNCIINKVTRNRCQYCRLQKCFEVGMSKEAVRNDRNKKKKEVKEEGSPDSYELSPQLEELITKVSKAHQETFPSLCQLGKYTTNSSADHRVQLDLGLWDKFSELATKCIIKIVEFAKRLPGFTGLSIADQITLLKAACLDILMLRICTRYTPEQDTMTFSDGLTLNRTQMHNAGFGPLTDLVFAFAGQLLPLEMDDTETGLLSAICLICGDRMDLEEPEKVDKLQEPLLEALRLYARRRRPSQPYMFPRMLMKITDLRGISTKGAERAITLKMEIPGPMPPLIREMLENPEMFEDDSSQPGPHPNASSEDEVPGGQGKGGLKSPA
Method in brief: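 HepG2, RARg-GAL4 TRANS system, 24 h exposure; reporter mRNA by RT-PCR + CE fluorescence; increase over DMSO.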

[11] = target: human RAR-related Orphan Receptor beta (RORb), RORB (gene 6096) (UniProt Q92753); assay: ATG_RORb_TRANS: Attagene TRANS-FACTORIAL HepG2 Assay for human RAR-related Orphan Receptor beta (RORb) (AID 2283010; active means hit-call score of the fitted dose curve at least 0.9, where 1 is the maximum)
Sequence of human RAR-related Orphan Receptor beta (RORb), RORB (gene 6096) (Q92753 whole entry, looked up, the tested form may be a part): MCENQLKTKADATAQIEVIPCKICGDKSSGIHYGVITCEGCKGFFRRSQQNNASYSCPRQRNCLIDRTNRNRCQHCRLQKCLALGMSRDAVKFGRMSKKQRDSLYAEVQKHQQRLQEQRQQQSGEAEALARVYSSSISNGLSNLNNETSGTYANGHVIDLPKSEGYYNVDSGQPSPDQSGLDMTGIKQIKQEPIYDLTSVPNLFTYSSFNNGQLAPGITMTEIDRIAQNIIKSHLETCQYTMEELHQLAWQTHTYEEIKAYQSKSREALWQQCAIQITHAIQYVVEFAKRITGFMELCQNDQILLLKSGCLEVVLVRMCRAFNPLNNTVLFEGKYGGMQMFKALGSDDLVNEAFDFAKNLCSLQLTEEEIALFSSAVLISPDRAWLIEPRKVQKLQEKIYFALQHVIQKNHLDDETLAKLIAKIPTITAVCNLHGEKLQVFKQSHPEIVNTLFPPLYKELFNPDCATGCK
Method in brief: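 In this TRANS-format test, human HepG2 cells express chimeric NR-Gal4 fusion proteins driving GAL4-UAS reporters. After 24 h dosing, reporter transcripts are measured by fluorescent RT-PCR/capillary electrophoresis, with DMSO as negative control.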

[12] = target: Peroxisome proliferator-activated receptor gamma (Homo sapiens) (UniProt P37231); assay: ATG_PPARg_TRANS: Attagene TRANS-FACTORIAL HepG2 Assay for human Peroxisome Proliferator-activated Receptor-gamma (PPARg) (AID 2283007; active means hit-call score of the fitted dose curve at least 0.9, where 1 is the maximum)
Sequence of Peroxisome proliferator-activated receptor gamma (Homo sapiens) (P37231 whole entry, looked up, the tested form may be a part): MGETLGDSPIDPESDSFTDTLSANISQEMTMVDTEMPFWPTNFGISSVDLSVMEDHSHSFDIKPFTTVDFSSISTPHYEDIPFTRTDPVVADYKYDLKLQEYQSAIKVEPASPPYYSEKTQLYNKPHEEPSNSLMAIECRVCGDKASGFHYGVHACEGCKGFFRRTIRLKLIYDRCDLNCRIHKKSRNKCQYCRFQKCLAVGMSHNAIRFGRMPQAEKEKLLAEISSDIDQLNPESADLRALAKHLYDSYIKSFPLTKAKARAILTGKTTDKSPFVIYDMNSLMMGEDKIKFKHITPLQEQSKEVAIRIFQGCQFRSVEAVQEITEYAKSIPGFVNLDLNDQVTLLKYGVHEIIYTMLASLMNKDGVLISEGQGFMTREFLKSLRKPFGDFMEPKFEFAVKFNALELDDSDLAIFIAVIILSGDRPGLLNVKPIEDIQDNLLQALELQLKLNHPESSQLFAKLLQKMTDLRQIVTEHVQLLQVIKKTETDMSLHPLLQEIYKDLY
Method in brief: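 A TRANS-format multiplexed reporter assay measures activity of an exogenous chimeric NR-Gal4 protein in HepG2 cells. After 24 h of chemical exposure, reporter transcripts are amplified, fluorescently labelled and sized by capillary electrophoresis, with gain of signal scored against DMSO.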

[13] = target: human Peroxisome Proliferator-activated Receptor delta (PPARd), PPARD (gene 5467) (UniProt Q03181); assay: ATG_PPARd_TRANS: Attagene TRANS-FACTORIAL HepG2 Assay for human Peroxisome Proliferator-activated Receptor delta (PPARd) (AID 2283002; active means hit-call score of the fitted dose curve at least 0.9, where 1 is the maximum)
Sequence of human Peroxisome Proliferator-activated Receptor delta (PPARd), PPARD (gene 5467) (Q03181 whole entry, looked up, the tested form may be a part): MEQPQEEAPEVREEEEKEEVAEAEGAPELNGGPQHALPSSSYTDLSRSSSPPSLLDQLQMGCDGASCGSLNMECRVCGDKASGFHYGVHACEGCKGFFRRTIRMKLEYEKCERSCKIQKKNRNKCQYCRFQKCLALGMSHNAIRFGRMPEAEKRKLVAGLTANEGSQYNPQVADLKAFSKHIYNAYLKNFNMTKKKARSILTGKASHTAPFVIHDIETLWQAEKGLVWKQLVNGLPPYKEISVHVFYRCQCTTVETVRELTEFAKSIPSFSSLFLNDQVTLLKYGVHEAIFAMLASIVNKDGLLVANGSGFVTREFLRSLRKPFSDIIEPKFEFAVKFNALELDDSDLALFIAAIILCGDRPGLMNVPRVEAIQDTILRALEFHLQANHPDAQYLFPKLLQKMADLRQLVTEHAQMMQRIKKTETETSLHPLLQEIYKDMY
Method in brief: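 HepG2 cells transiently transfected with GAL4-UAS multiplexed reporter units driven by exogenous chimeric NR-GAL4 proteins; 24 h compound exposure. Reporter mRNA measured by RT-PCR, 6-FAM primer extension, HpaI digestion and capillary electrophoresis; gain of signal fitted relative to DMSO.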

[14] = target: human Peroxisome Proliferator-activated Receptor alpha (PPARa), PPARA (gene 5465) (UniProt Q07869); assay: ATG_PPARa_TRANS: Attagene TRANS-FACTORIAL HepG2 Assay for human Peroxisome Proliferator-activated Receptor alpha (PPARa) (AID 2283001; active means hit-call score of the fitted dose curve at least 0.9, where 1 is the maximum)
Sequence of human Peroxisome Proliferator-activated Receptor alpha (PPARa), PPARA (gene 5465) (Q07869 whole entry, looked up, the tested form may be a part): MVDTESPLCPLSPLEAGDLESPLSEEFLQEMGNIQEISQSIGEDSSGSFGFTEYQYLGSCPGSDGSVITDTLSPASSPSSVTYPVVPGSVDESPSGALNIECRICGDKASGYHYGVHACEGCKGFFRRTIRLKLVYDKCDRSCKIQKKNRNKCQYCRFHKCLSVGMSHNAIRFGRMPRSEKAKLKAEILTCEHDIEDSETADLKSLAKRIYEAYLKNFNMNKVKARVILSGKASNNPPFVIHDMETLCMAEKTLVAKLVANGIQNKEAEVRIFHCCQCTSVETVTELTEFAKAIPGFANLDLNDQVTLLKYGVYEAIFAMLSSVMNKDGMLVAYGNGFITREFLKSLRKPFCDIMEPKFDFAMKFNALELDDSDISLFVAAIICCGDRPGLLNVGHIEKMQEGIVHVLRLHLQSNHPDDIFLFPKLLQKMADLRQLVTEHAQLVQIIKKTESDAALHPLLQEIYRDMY
Method in brief: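 Measures transcriptional activity of an exogenous chimeric PPARa-Gal4 protein in transiently transfected HepG2 cells after 24 h dosing. Reporter mRNA quantified via RT-PCR and capillary electrophoresis; DMSO served as negative control.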

With `CC1CC(O)CC(C)(C)C1` (configuration not stated) as the compound, how does the outcome [1] read?
Its outcome is “inactive”.

And the outcome [2]?
The outcome was “inactive”.

And the outcome [3]?
The outcome was “inactive”.

And the outcome [4]?
The outcome was “inactive”.

What about the outcome [5] of the same compound?
The outcome was “inactive”.

And the outcome [6]?
Its outcome is “inactive”.

And the outcome [7]?
The outcome was “inactive”.

And the outcome [8]?
The outcome was “inactive”.

And the outcome [9]?
Its outcome is “inactive”.

What about the outcome [10] of the same compound?
The outcome was “inactive”.

What about the outcome [11] of the same compound?
The outcome was “inactive”.

For `O=CCc1ccccc1`, which outcome [1] is on record?
The outcome was “inactive”.

And the outcome [2]?
The outcome was “inactive”.

And the outcome [3]?
Its outcome is “inactive”.

What about the outcome [4] of the same compound?
The outcome was “inactive”.

What about the outcome [5] of the same compound?
Its outcome is “inactive”.

And the outcome [6]?
The outcome was “inactive”.

What about the AC50 [12] of the same compound?
The AC50 was 22.9 µM (active).

And the AC50 [9]?
The AC50 was 13.1 µM (active).

What about the outcome [10] of the same compound?
The outcome was “inactive”.

With `O=C1NC2NC(=O)NC2N1` (configuration not stated) as the compound, how does the outcome [1] read?
The outcome was “inactive”.

What about the outcome [2] of the same compound?
Its outcome is “inactive”.

What about the outcome [3] of the same compound?
Its outcome is “inactive”.

And the outcome [4]?
Its outcome is “inactive”.

And the AC50 [5]?
Its AC50 is 0.167 µM (active).

What about the outcome [6] of the same compound?
Its outcome is “inactive”.

What about the outcome [8] of the same compound?
The outcome was “inactive”.

What about the outcome [12] of the same compound?
Its outcome is “inactive”.

What about the outcome [11] of the same compound?
The outcome was “inactive”.

Which results are given for `CCCOC(=O)c1c(Cl)c(Cl)c(Cl)c(Cl)c1C(=O)OCCC`?
AC50 [1]: 156 µM (active); AC50 [2]: 100 µM (active); outcome [3]: inactive; AC50 [4]: 55.3 µM (active); AC50 [5]: 148 µM (active); outcome [6]: inactive; AC50 [12]: 5.66 µM (active); AC50 [9]: 4.24 µM (active)

Which results are given for `[Cl][Au]([Cl])[Cl]`?
outcome [1]: inactive; outcome [2]: inactive; outcome [3]: inactive; AC50 [4]: 0.156 µM (active); outcome [5]: inactive; outcome [6]: inactive; outcome [13]: inactive

Which outcome [1] does the source give for `C=COCCOCCOC=C` here?
Its outcome is “inactive”.

What about the outcome [2] of the same compound?
Its outcome is “inactive”.

And the outcome [3]?
Its outcome is “inactive”.

And the outcome [4]?
The outcome was “inactive”.

And the outcome [5]?
The outcome was “inactive”.

And the outcome [6]?
The outcome was “inactive”.

And the outcome [12]?
The outcome was “inactive”.

For `CN(C)c1cccc(O)c1`, which outcome [1] is on record?
The outcome was “inactive”.

What about the outcome [2] of the same compound?
The outcome was “inactive”.

What about the outcome [3] of the same compound?
Its outcome is “inactive”.

What about the outcome [4] of the same compound?
The outcome was “inactive”.

And the outcome [5]?
Its outcome is “inactive”.

What about the outcome [14] of the same compound?
Its outcome is “inactive”.

What about the outcome [13] of the same compound?
Its outcome is “inactive”.

What about the outcome [12] of the same compound?
The outcome was “inactive”.

What about the AC50 [9] of the same compound?
The AC50 was 5.57 µM (active).

What about the outcome [11] of the same compound?
Its outcome is “inactive”.

Which outcome [1] does the source give for `CC(C)(CO)[C@@H](O)C(=O)NCCC(=O)O` here?
Its outcome is “inactive”.

And the outcome [2]?
Its outcome is “inactive”.

What about the outcome [3] of the same compound?
Its outcome is “inactive”.

And the outcome [4]?
The outcome was “inactive”.

And the outcome [5]?
The outcome was “inactive”.

What about the outcome [6] of the same compound?
Its outcome is “inactive”.

And the outcome [9]?
The outcome was “inactive”.

And the outcome [10]?
The outcome was “inactive”.

Which results are given for `C=C(C)[C@@H]1CC=C(C)C(=O)C1`?
outcome [1]: inactive; outcome [2]: inactive; outcome [3]: inactive; AC50 [4]: 45.4 µM (active); outcome [5]: inactive; outcome [14]: inactive; outcome [12]: inactive; outcome [9]: inactive

Which outcome [1] does the source give for `CC(=O)CC(=O)Nc1ccccc1` here?
Its outcome is “inactive”.

And the outcome [2]?
The outcome was “inactive”.

And the outcome [3]?
Its outcome is “inactive”.

What about the outcome [4] of the same compound?
The outcome was “inactive”.

What about the outcome [5] of the same compound?
The outcome was “inactive”.

And the outcome [14]?
The outcome was “inactive”.

And the outcome [13]?
Its outcome is “inactive”.

And the outcome [12]?
Its outcome is “inactive”.

What about the outcome [9] of the same compound?
The outcome was “inactive”.

And the outcome [11]?
The outcome was “inactive”.

Which outcome [1] does the source give for `CC(=O)c1ccccn1` here?
The outcome was “inactive”.

What about the outcome [2] of the same compound?
The outcome was “inactive”.

And the outcome [3]?
The outcome was “inactive”.

And the outcome [4]?
Its outcome is “inactive”.

What about the outcome [6] of the same compound?
The outcome was “inactive”.
